# Source: PubChem BioAssay (National Center for Advancing Translational Sciences (NCATS))
# MARV entry inh – Marburg virus entry inhibition; Marburg virus pseudotyped entry inhibition, cell reporter; Potency, µM (series often up to 37.8 µM), without a hit: at the top dose activity change, negative = inhibition, actives largely listed as inhibitors; 300,000 compounds, 1.8% hits; calls by dose curve; tested in HEK293 cells; further: potency means the concentration at half of the fitted maximal effect
# HCV inhibitor – blocks hepatitis C virus. 340,000 compounds, 3.4% hits. AID 651820. Huh7.5.1 HCVcc-Cre infection, luciferase reporter, 44 h. Potency, µM (top dose mostly 41.8 µM), inactives show at the top dose activity change, negative = inhibition, actives largely listed as inhibitors; active means well fitted inhibition curve with a large enough effect; inconclusive means small, poorly fitted or top-dose-only effect, or another doubt; inactive means no such curve, though single readings can be large or run the other way; further: potency means the concentration at half of the fitted maximal effect
#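 Cells (1,000/well) were plated 4 h before compound, then infected with HCVcc-Cre virus (~0.5 moi). After 44 h further culture, infection was read as luciferase luminescence following a 15 min substrate incubation at room temperature.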
# Lassa entry inh – inhibitors of Lassa virus binding or cell entry. Lassa virus pseudotype entry inhibition, cell reporter. 300,000 compounds, 1.2% hits. Potency, µM (titrated, usually from 37.9 µM), without a hit: at the top dose activity change, negative = inhibition, usual class: inhibitors. AID 540256; calls by dose curve; tested in HEK293 cells; further: potency means the concentration at half of the fitted maximal effect; nearly all actives have a fitted effect of over 50% in size
# VACV Venus inh – vaccinia inhibition (Venus reporter); Vaccinia virus Venus reporter expression, fluorescence; 330,000 compounds, 0.46% hits; Potency, µM (highest dose often 36.5 µM), for the others: at the top dose activity change, negative = inhibition, hits mostly inhibitors; calls by dose curve; tested in A549 cells; further: potency means the concentration at half of the fitted maximal effect; nearly all actives have a fitted effect of over 30% in size
# VACV mCherry inh – vaccinia inhibition (mCherry reporter); Potency, µM (series often up to 36.5 µM), without a hit: at the highest dose activity change, negative = inhibition, actives largely listed as inhibitors; Vaccinia virus mCherry reporter infection, fluorescence; 310,000 compounds, 0.63% hits; AID 720579; calls by dose curve; tested in A549 cells; further: potency means the concentration at half of the fitted maximal effect; nearly all actives have a fitted effect of over 35% in size
# HCMV antiviral – inhibitors of human cytomegalovirus; HFF cells, HCMV-luciferase reporter, 72 h; hits give low values; activity change, negative = inhibition, % at 57.5 µM; 410,000 compounds, 4.5% hits; AID 1259415; in the data active means activity change below about -60%; inconclusive means no clear call, values can overlap the other calls; inactive means above about -39%
#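 Two compound doses tested in HFFs infected with HCMV-luciferase, MOI 1 PFU/cell, 72 h at 37C. Lysate luminescence read with OneGlo; data normalized against buffer-only and 10uM Salinomycin inhibitor controls.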
# Starred values were filed as active, the others as inactive; i = inactive; ? = inconclusive; nt = not tested or not shown; [ ] = another dose, or the depositor's remark. Shown are actives, neighbours in structure and some others; about 7.8% of the full set was active somewhere. On the % scale 0 is the no-effect control and ±100 the full control effect.
SMILES,MARV entry inh,HCV inhibitor,Lassa entry inh,VACV Venus inh,VACV mCherry inh,HCMV antiviral
C[C@H](N)c1cccc(Cl)c1Cl,9.4%,nt,nt,nt,nt,nt
C=C(C)CNC(=S)NNC(=O)CCn1c2ccc(Cl)cc2c2cc(Cl)ccc21,-14.9%,-28.4%,?,?,-28.4%,-82.5*
CO/N=C1\CCCc2c(C(=O)NN)sc(SC)c21,?,10.8%,?,1.6%[7.34 µM],-3.4%[7.34 µM],-66.1*
CC(=O)c1cccc(NC(=O)NCCc2c[nH]c3ccccc23)c1,-2.8%[46.1 µM],-5.0%,0.1%,3.4%[7.34 µM],i[7.34 µM],-82.0*
Cc1c(-c2cccc(NC(=O)Nc3ccc(Cl)cc3)c2)nc2ncccn12,nt,nt,-21.8%[46.1 µM],-16.0%,-18.6%,-85.8*
COCCNC(=O)CN(Cc1ccccc1)S(=O)(=O)c1ccc2nc(C)sc2c1,nt,13.4%,nt,nt,nt,-60.7*
CCN(CC)c1ccc(NC(=O)c2cnccn2)cc1S(=O)(=O)Nc1ccc(OC)cc1,?,8.91µM*,?,?,-19.1%,-31.5
O=[N+]([O-])c1oc2ccc3ccccc3c2c1CCO,?,?,-22.1%[46.1 µM],10µM*,?,-101.7*
Cc1ccc(N2C(=O)N(Cc3cccc(Cl)c3)c3ccccc3S2(=O)=O)cc1,nt,nt,-27.3%[46.1 µM],-16.0%,-15.7%,?
COc1ccccc1NC(=O)Nc1nc(CC(=O)N2CCN(c3ccccc3)CC2)cs1,7.3%[46.1 µM],12.6µM*,?,-28.4%,1µM*,-6.3
COc1ccc(C(NC(=O)C2CCN(CCCOc3ccccc3)CC2)c2cccs2)cc1 (stereo not given),nt,nt,nt,-10.4%,i,-102.6*
O=C(CCl)Nc1cccc(S(=O)(=O)NC2=NCCCCC2)c1,nt,6.31µM*,nt,nt,nt,-101.8*
O=C(c1ccc2c(c1)N(Cc1ccc(F)cc1)C(=O)c1ccccc1S2(=O)=O)N1CCC(Cc2ccccc2)CC1,?,nt,?,-10.4%,-20.3%,-63.5*
O=c1c2ccccc2sn1-c1ccccc1,?,?,?,-20.9%,i,-82.7*
COc1cccc(-c2nc(CS(=O)(=O)CC(=O)NCc3ccccc3)c(C)o2)c1,0.8%,?,-0.5%,-3.7%,-19.0%,-12.3
OC[C@H]1OC(O)[C@H](O)[C@@H](O)[C@H]1O (stereo not given in full),nt,-15.3%,nt,-11.1%,-0.7%,-61.3*
Cc1ccc(CCN2CC(C(=O)NC(C)C)CC2=O)cc1 (stereo not given),27.8%[46.1 µM],19.9%,-1.0%[46.1 µM],-1.7%,i,-61.1*
COc1ccccc1CCNC(=O)c1cc(-c2ccncc2)nc2ccc(Br)cc12,?,0.891µM*,?,-4.2%,4.9%,-66.2*
CCOC(=O)Cc1csc(NC(=O)COc2ccc(C)c(C)c2)n1,5.8%[46.1 µM],-16.8%,8.3%[46.1 µM],-13.4%,-2.0%,10.7
COc1cc2c3nnc(-c4ccc(F)cc4)c-3cn(Cc3ccc(C)cc3)c2cc1OC,nt,6.4%,nt,-28.1%,-2.7%,-18.8
CC#CC#Cc1cccc(=O)o1,nt,?,nt,-19.8%,-19.2%,-88.9*
Oc1ccc(C[C@H]2CN([C@@H](Cc3ccccc3)CN3CCCC3CN3C(=S)NC[C@@H]3Cc3ccccc3)C(=S)N2CC2CCCCC2)cc1 (stereo not given in full),nt,nt,nt,-9.9%,1.2%,?
COc1cccc(-c2nc(-c3ccc4c(c3)NC(=O)CO4)cs2)c1,?,14.1µM*,13.0%,-15.5%,-5.4%,2.2
CCn1c2c(c(=O)n3ncc(C(=O)Nc4cc(Cl)ccc4OC)c13)CN(Cc1ccc(OC)cc1)CC2,nt,nt,-8.8%[46.1 µM],-12.2%,-10.9%,-11.0
O=C1c2ccc3c4c(ccc(c24)C(=O)N1CCCCO)C(=O)N(CCCCO)C3=O,nt,7.08µM*,nt,nt,nt,-99.7*
SMILES,MARV entry inh,HCV inhibitor,Lassa entry inh,VACV Venus inh,VACV mCherry inh,HCMV antiviral
O=C(Cc1ccccc1)NN=Cc1ccccc1,2.4%,0.1%,12.4%[46.1 µM],0.0%,i,-1.3
OC1(c2cccc(C(F)(F)F)c2)CCNCC1,-24.0%,1.9%,-1.6%,nt,nt,21.6
O=c1[nH]c2ccc(Cl)cc2c(-c2ccccc2)c1N1CCN(CCO)CC1,10.3µM*,?,?,nt,nt,-27.6
CCOc1ccc(-c2nc(N)ncc2-c2ccccc2)c(O)c1,?,10µM*,-12.6%,?,?,-20.7
CCNC(=O)NC1c2ccccc2CSc2ccccc21 (stereo not given),?,9.3%,-22.0%[46.1 µM],-12.2%,i,-12.4
CCCCN(C)CCNC(=O)c1nn(-c2ccc(OC)c(Cl)c2)c(=O)c2c1c1ccccc1n2C,3.3%[46.1 µM],nt,?,-29.6%,?,10.7
O=C(CCc1c[nH]c2ccccc12)N1CCCCCCC1,17.9%[46.1 µM],13.2%,0.0%[46.1 µM],-16.7%,-9.5%,-28.4
COc1ccc(Cl)cc1CSc1n[nH]c(C)n1,16.3%,-10.8%,19.2%,nt,nt,-27.3
COc1ccc(Cl)cc1NC(=O)CSc1ccc2nnc(CCNS(=O)(=O)c3ccccc3)n2n1,nt,nt,-10.0%[46.1 µM],-3.9%,-9.0%,1.5
CCOC(=O)c1ccc(NC(=O)CSc2nnc(-c3ccncc3)n2-c2ccccc2)cc1,nt,nt,21.5%[46.1 µM],-5.4%,-4.3%,3.5
Cc1ccc2nc(-c3ccc(NC(=O)COC(=O)c4ccco4)cc3)sc2c1,1.26µM*,3.5%,2.24µM*,-27.5%,?,-5.9
CCOc1ccc(N2C(=O)C(=O)/C(=C(/O)c3ccccc3)C2c2ccccc2[N+](=O)[O-])cc1 (stereo not given),?,13.4%,3.0%,-4.3%,-22.2%,-73.0*
Cc1ccc2cccc(O)c2n1,nt,nt,nt,-3.6%,-6.2%,nt
Cc1ccc(S(=O)(=O)N2[C@@H](c3ccc(Cl)cc3)C(C(=O)O)=CC[C@H]2c2ccc(Cl)c(Cl)c2)cc1,nt,15.4%,nt,-25.4%,?,-64.4*
O=C(Cc1ccc(F)cc1)NO,nt,nt,nt,-12.5%,i,nt
N#Cc1ccc(C(=O)Nc2ccc3c(c2)N(C2CCCC2)C(=O)c2ccccc2S3)cc1,nt,nt,?,-3.9%,14.4%,-31.9
O=C(CS(=O)(=O)c1cccc2nsnc12)Nc1ccc(F)cc1F,nt,nt,0.3%[46.1 µM],6.5%,8.1%,26.3
C=CCn1c(=NC(=O)c2ccc(S(=O)(=O)N3CCc4ccccc4C3)cc2)sc2cc(S(N)(=O)=O)ccc21,?,?,?,-24.1%,?,-65.1*
CCC(C)n1c(SCc2ccc([N+](=O)[O-])cc2)nc2ccsc2c1=O (stereo not given),12.6µM*,10µM*,?,-9.8%,-23.2%,-22.6
Cc1cccc(NC(=O)CSc2nc(-c3ccccc3)cc(=O)[nH]2)c1C,nt,nt,27.2%[46.1 µM],-14.7%,4.7%,-12.9
CC(=O)Oc1ccc(-c2csc(Nc3ccc(S(N)(=O)=O)cc3)n2)cc1,-1.0%[46.1 µM],?,?,1.9%,-25.3%,-15.7
Nc1nc(SCc2ccccc2)c2ncn(CCO)c2n1,-7.8%,18.0%,0.7%,-17.6%,-12.8%,3.5
